Assay results: PubChem BioAssay AID1347426 (Functional Genomics Laboratory (NCATS/FGL), 2020)
The campaign covered roughly 31,000 sequences. About 1,400 (4.5%) were called active. Only a selection was taken, and actives are over-represented in it overall. Values without a mark were called inactive.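 Rule for the calls: active = median seed-adjusted z-score above 1 or below -1; inactive = the rest.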

assay: Novel Modifiers of Survival Motor Neuron (SMN) Protein: Gene Identification via Genome-wide siRNA Screen; settings: HEK293T SMN2-luciferase reporter, siRNA knockdown, 72 h; actives lie on both sides;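 note: luminescence tracks full-length SMN protein made from the SMN2 reporter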
In short: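 Each of three siRNAs per gene is reverse-transfected (1 pmol) into reporter HEK293T cells whose luciferase output tracks SMN protein level. After 72 h culture, ONE-Glo luminescence is control-normalized, log10-transformed and MAD-standardized; Common Seed Analysis deprioritizes seed-driven hits.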

| Sequence | median seed-adjusted z-score |
| --- | --- |
| GAACCUGGAUCACAUAAUATT against DFFB | 0.242 |
| ACACAGCUGUUGUACCUCATT against MAP4 | 1.67 (active) |
| CUACUAUCCUGGUUCUGGATT against PROS1 | 0.436 |
| GAGUUCUACUUGUCCAAUUTT against ZDHHC20 | -0.936 |
| GCUAUAAGCCGAUAGUAGATT against 11-Sep | -0.245 |
| CCAUCGUACCUGUUACCAATT against KRIT1 | -0.447 |
| AGACAAGUAUGUGAGGAAUTT against BTN2A2 | -0.0599 |
| GUAUCAUGGAUGGAAAAGATT against ASRGL1 | 0 |
| GGACCACAAUGUACGGAAATT against ATP13A5 | 0.241 |
| GCAAAUGGGAGGUUGGAAATT against ZIK1 | -0.0627 |
| GAGUUCACCCAGAUCGAAATT against CHMP6 | -1.81 (active) |
| GGAUAUUAGUGUCGUGCAATT against ARHGEF7 | 0.185 |
| GCAUCGUGAUCGUUCCAAUTT against CHD1L | 0.63 |
| GGAUUUCCAGGGAUAUUUATT against CDKN2B | 0.0154 |
| CGCUAAAGCUGCACACUGATT against TRAF3 | 0.731 |
| GGAAUUCGAUGGGAACUUUTT against CACHD1 | 0.119 |
| GGAUCAAGCUCACAAGGGATT against WDR36 | 0.00836 |
| CAUGCACGGAGAGCCCAAATT against RPUSD3 | 0.303 |
| CCCGGAGAAUUCUCAAUGATT against NENF | -0.778 |
| UGAUUUACCUGAGCUGUAATT against GSTT2 | 0.0298 |
| GAUACGCUAUGAACUCUCATT against RCE1 | -1.19 (active) |
| GAACUUUCCUGUUACCUUUTT against CD81 | 0 |

| Sequence | median seed-adjusted z-score |
| --- | --- |
| GGUCCAUGGUGGAAGACGATT against MAL | 0.0733 |
| GCCGAACUAUCUGAGAAUATT against PCDH1 | -0.514 |
| CUCUACCAACAAUCACAAATT against NPTN | 0.133 |
| GGAAGAAUUUCAGUCAGAATT against ZNF436 | 0.00767 |
| ACAUGGACGUGAAAGGGAATT against WFIKKN2 | -0.353 |
| GCAUCUAUGUCAACAAGAUTT against POLR2I | -3.27 (active) |
| GGAUUACAGUGUCCAAAGATT against ADRA1A | -1.06 (active) |
| GCAUCCGUGGAAAUGGUUATT against ASNS | -1.1 (active) |
| GCUACAUCCUGUUCGAGAATT against CYP27A1 | -0.391 |
| GGUUUUUGCUGGACAAACATT against PPP2R3C | 0.295 |
| CUUUUGACGUGAACGAUGATT against ORM1 | 0.206 |
| AGUCCAAGGUGAUUACGCUTT against CPSF1 | 3.29 (active) |
| GCUCGUGAUUGAUGCUGCATT against NGB | 0 |
| GGCGAGAUCUUUAUACGCATT against ZNF224 | 0.0073 |
| GAUCAGGACUUUAUGUUCATT against ZNF225 | 0.0761 |
| GGACUUACCUUCAACCAAUTT against RSF1 | 0 |
| GGAAGGUGAUUGAUCCUAATT against HNRNPD | 0.504 |
| GCGUGGAAAUUGUACCCGUTT against MBNL3 | -0.189 |
| CCUUGUGCGUUACAGAAGATT against SCARA3 | -0.05 |
| GCAAUGUGGUCAAGACGGATT against INHBE | 0.172 |
| GCUCCUCGUUUGUAGAAGATT against SLIT3 | -0.453 |
| GUUUCUCAGUACUUCCAGATT against APOA2 | -0.297 |

| Sequence | median seed-adjusted z-score |
| --- | --- |
| CGACACUGCCGAAUGGAAATT against SRCRB4D | -0.0568 |
| CUUGCACUCCUGUCCAUAATT against AP3B1 | 0.31 |
| CAUGAGAUACGAUACACUATT against TRMT6 | 0.069 |
| GCCUAGAGGACUACAAGAATT against FZD8 | -0.177 |
| CUCCUGCUGCAAAACAAUATT against SLC25A6 | -0.928 |
| GAGAUAUACGAGGAGAUUATT against TIGD1 | 0.224 |
| GACCUGAUGUGGACCCAGATT against MIOX | 0.14 |
| GCAAAUGAGUGUGACCUAATT against RAB38 | -0.165 |
| CAACCAAGGUCAGUCUUAUTT against TFCP2L1 | -0.246 |
| GCAGAAAACUCACCCGAGATT against PCDHB7 | 0.365 |
| GGAAAGUCCUGUUUGAUCATT against RHBDL3 | 0.56 |
| GCAUGCAGAUGUUCGGCAATT against CACNA1F | 0.22 |
| CAUACUUUUUGGAUAGACATT against MTX1 | -0.159 |
| GCACGAUAUUAUGAUCCAATT against PPAT | -1.51 (active) |
| AAGUGUGCCUGAAUACUAUTT against KHDRBS2 | -0.335 |
| CUGUUUAACUGUGAGAUCATT against ANP32E | -0.0648 |
| GGAGAAAGGAUCACGCUAATT against KCTD1 | 0 |
| GUGGUGCAGUUUUUCGUAATT against THOC2 | -1.22 (active) |
| GAAGGAGACUAAUGAGCAATT against FGD4 | -0.0017 |
| CCUUAUCCGAGAAUACAUUTT against TUBAL3 | 1.05 (active) |
| GAACUGAUAUCUGAAGAGATT against MLPH | -1.2 (active) |
| GCGACCAACUGAUUGUCGATT against PTPRZ1 | 1.73 (active) |

| Sequence | median seed-adjusted z-score |
| --- | --- |
| UCGCAAAGGUGAACACUCATT against PIN1 | 0.156 |
| GCUCAUCGUGGGUCUCCUATT against POR | 0.189 |
| GGAAGGUUGCUAUAGUGGATT against SSX2IP | -0.0799 |
| GCAGAACUGACAGUCGAUATT against DMTF1 | 0.396 |
| GGGCUGUUGUAAUAGUGGATT against SFPQ | -1.15 (active) |
| GCACAUGUUUGGAGGAUUUTT against ZNRF2 | 0 |
| GAAUGUGACAAUACAUUUATT against ZNF431 | 0.00537 |
| CAUCCGAUCUGAUAGGUCUTT against EFEMP1 | 0.0157 |
| GAACUAGGAUUUCAUAGCATT against LGR5 | 0 |
| GUACUUCCAUAGACAGGAATT against CECR1 | 0.00187 |
| GGAUCAUUCUCAACGGGAUTT against KCNV2 | -1.13 (active) |
| CCAUCAAACUUGCAUCCCUTT against ISX | 1.99 (active) |
| GGUGAUGAGUGUUCCUACATT against KCNA4 | -0.634 |
| CCACAACGGACAGUCCAUATT against CYP17A1 | -1.39 (active) |
| CGACCAUUGGAGAUGUUAATT against SCML2 | -0.538 |
| GCCCAAUACUUGCAAGUGATT against KCNA2 | -1.03 (active) |
| GCAUUUGUAGGGUUACGGATT against GABRG1 | 0.312 |
| GUAUGUUCCACAUAAUGAATT against CYP19A1 | -0.321 |
| GAGAGAUCAUUGCAAAGCATT against HNRNPM | 0.499 |
| GAACCAUACAUACUACAGATT against WDR31 | 0.796 |
| GGACCAUCGGGAUCAUCAATT against P2RX3 | -0.44 |
| AGAUGAGGAGUGUCGUCAATT against KLK13 | 0.452 |

| Sequence | median seed-adjusted z-score |
| --- | --- |
| CGAUAUCAAGUGCACCAAATT against CAD | 2.37 (active) |
| CAUCCAUAAUUGGUGUAAATT against KIF20B | 0 |
| CGAUGUCAGCAUUUCCGUUTT against EPRS | -0.391 |
| AGAUCUCCAUGGUCAGGAUTT against ACCN4 | -0.512 |
| UGAUAAGGAUAACAAGAGATT against CAMP | -0.622 |
| GAUGACUUUUGAUAGUGAATT against ODC1 | -1.64 (active) |
| GCAACAUAUGGGAAUUAGATT against MEIS1 | 0 |
| GAAUGUAACUUCACAACCATT against ZHX2 | 0.0708 |
| CAGGCAAACCGCUACAUCATT against EN1 | 0.761 |
| GAGACAAACUAAUUGAGAATT against PPP1R8 | -0.029 |
| GAACCAGAUGAGACAUUCATT against SPSB1 | -0.378 |
| GCAUCAACAAUAUCCGGGATT against FARSA | -0.158 |
| GAACGUAAGAAAUACAAUUTT against HSPA4L | 0.288 |
| CCACCGACGACAAUCUGUATT against ATP4A | 0 |
| CUAUCACCGGAUUAACGAATT against ACOX1 | -0.897 |
| GUACCAGUCCAGUCCAUGATT against CDKN2D | -0.455 |
| GGCUACAACAUGACUCGUATT against FZD10 | -0.226 |
| CAGUGACCUGCUUCCCUCATT against PROP1 | 0.303 |
| CAGCUGCUAUCAGAACGGATT against APBA2 | 1.66 (active) |
| CAGCAAACCUUUGACCAGATT against U2AF2 | 2.14 (active) |
